# Experimental data taken from ChEMBL document CHEMBL3988442, “University of Dundee, Small-Polar-MMV Screening Library” (2021).
# For some assays here: Results with a measured potency or affinity are listed apart.
# Assays:
# Parameters in all cases: scale not given: direction of the effect not stated beside the values
# [1] = molecular target: Protein translocase subunit SecA (Escherichia coli (strain K12)) (UniProt P10408); test: Assay to Identify E. coli SecA ATPase Inhibitors; type: functional; details: 30 µM
# [2] = molecular target: T1, Ubiquitin-activating enzyme e1, putative (Leishmania donovani (strain BPK282A1)) (UniProt E9BSI1); test: Leishmania donovani Ubiquitin Activating Enzyme (LdE1); type: functional; details: 30 µM
# T1 sequence (whole entry): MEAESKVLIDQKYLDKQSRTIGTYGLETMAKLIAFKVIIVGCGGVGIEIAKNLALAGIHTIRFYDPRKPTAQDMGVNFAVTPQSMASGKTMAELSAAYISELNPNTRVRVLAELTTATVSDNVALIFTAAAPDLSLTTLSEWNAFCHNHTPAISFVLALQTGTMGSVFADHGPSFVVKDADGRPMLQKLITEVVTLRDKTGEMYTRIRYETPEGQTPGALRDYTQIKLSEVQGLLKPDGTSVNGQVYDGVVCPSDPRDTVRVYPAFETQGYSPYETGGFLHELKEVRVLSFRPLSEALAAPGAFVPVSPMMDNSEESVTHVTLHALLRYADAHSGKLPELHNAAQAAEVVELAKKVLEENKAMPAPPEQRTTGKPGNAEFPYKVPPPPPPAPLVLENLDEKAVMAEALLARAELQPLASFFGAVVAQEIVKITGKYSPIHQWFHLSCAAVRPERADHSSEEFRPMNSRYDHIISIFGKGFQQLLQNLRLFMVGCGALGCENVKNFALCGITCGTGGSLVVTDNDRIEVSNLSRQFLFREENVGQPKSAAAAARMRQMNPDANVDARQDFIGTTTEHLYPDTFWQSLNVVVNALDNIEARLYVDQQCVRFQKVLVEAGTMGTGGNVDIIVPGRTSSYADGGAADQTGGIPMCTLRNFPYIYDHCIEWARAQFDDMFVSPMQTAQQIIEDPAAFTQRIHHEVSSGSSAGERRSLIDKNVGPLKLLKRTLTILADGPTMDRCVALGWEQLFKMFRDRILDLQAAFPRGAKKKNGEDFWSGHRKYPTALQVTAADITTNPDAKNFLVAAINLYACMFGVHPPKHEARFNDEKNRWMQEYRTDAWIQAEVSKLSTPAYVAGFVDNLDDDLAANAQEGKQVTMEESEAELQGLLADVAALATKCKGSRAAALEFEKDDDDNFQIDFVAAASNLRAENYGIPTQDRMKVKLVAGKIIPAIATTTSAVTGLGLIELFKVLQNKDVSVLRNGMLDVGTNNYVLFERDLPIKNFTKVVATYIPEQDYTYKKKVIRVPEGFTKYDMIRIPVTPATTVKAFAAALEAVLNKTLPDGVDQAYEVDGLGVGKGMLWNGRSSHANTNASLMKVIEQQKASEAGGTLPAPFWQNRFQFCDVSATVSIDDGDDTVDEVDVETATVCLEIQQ
# [3] = molecular target: AMP-activated protein kinase, AMPK (Homo sapiens) (UniProt P54646+O43741+P54619+Q9UGJ0+Q9Y478+Q13131+Q9UGI9); test: AMP-dependent Kinase enzyme assay. An in vitro enzyme assay that detects ADP turnover that is directly proportional to AMPK activity. This uses naive AMPK that is activated during the assay with MK-8722; type: functional; details: 30 µM
# [4] = molecular target: Sialic acid-binding Ig-like lectin 9 (Homo sapiens) (UniProt Q9Y336); test: Hs-Siglec9 ALPHAscreen SOP 20170721; details: 10 µM
# [5] = test system: Trypanosoma cruzi; test: Trypanosoma cruzi phosphomannomutase and mannose-1-phosphate guanylyltransferase assay; type: functional; details: 10 µM
# [6] = molecular target: T2, Arginase-2, mitochondrial (Homo sapiens) (UniProt P78540); test: in vitro enzyme assay to detect the production of urea directly proportional to the activity of Arginase II; type: functional; details: 33.3 µM; further: in the data most compounds retested in dose-response had high values
# T2 sequence (whole entry): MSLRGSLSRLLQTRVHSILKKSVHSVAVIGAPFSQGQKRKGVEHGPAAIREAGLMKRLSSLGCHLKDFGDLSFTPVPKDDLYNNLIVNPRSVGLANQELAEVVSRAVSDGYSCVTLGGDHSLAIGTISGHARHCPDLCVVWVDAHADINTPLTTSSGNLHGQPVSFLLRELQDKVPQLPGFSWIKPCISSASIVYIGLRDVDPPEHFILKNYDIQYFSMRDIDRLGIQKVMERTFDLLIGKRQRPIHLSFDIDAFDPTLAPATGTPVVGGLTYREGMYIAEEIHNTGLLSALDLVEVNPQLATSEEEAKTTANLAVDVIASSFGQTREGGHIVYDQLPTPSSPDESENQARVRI
# [7] = molecular target: T3, Proteasome subunit beta (Trypanosoma cruzi) (UniProt O96673); test: Trypanosoma cruzi proteasome chymotrypsin-like activity (TcProtChymo) assay.; further: in the data most compounds retested in dose-response had high values; type: functional; details: 9.37 µM
# T3 sequence (whole entry): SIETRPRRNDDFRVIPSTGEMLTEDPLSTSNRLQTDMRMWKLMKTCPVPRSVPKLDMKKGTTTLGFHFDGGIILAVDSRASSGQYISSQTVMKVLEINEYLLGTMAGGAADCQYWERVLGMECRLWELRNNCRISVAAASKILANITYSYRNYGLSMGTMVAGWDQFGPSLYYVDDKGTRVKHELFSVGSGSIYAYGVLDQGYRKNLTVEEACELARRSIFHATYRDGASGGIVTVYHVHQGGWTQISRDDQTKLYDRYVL
# [8] = species on record: Homo sapiens; test: To identify inhibition of the IFN signalling (Jak-Stat) pathway via expression of an eGFP reporter gene under the control of an IFN-stimulated response element (ISRE) containing MxA promoter.; type: functional; details: 30 µM
# [9] = molecular target: T4, Tyrosyl-tRNA synthetase, putative (Trypanosoma cruzi (strain CL Brener)) (UniProt Q4DSP6); test: Trypanosoma cruzi tyrosyl tRNA synthetase (TcYRS) _High Tyrosine SOP; type: functional; details: 30 µM; further: in the data most compounds retested in dose-response had high values
# T4 sequence (whole entry): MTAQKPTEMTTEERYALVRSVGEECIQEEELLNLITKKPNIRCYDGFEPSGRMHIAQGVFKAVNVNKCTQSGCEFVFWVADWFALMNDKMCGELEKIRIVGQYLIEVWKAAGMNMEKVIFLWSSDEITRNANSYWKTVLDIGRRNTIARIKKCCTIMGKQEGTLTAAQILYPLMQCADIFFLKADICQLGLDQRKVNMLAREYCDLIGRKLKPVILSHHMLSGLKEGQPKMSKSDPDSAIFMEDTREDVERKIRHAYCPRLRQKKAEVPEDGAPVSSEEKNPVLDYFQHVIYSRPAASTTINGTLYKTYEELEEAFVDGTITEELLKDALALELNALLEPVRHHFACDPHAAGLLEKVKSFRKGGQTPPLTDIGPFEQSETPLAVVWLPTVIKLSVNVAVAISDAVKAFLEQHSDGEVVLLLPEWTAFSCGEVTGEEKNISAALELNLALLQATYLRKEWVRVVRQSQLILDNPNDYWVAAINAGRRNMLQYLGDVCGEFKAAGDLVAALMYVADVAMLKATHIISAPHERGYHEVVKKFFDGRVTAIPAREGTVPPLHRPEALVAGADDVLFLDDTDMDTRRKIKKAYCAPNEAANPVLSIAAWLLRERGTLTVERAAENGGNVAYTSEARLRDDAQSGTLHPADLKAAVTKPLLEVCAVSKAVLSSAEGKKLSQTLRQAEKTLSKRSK
# [10] = molecular target: T4, Tyrosyl-tRNA synthetase, putative (Trypanosoma cruzi (strain CL Brener)); test: Trypanosoma cruzi tyrosyl tRNA synthetase (TcYRS) SOP; type: functional; details: 30 µM
# [11] = molecular target: Chromo domain-containing protein 1 (Saccharomyces cerevisiae (strain ATCC 204508 / S288c) (Baker's yeast)) (UniProt P32657); test: ScCHD-1 Enzyme Inhibition Assay; type: functional; details: 30 µM; further: in the data most compounds retested in dose-response had high values
# Sequence of Chromo domain-containing protein 1 (Saccharomyces cerevisiae (strain ATCC 204508 / S288c) (Baker's yeast)) (P32657 whole entry, the tested form may be a part): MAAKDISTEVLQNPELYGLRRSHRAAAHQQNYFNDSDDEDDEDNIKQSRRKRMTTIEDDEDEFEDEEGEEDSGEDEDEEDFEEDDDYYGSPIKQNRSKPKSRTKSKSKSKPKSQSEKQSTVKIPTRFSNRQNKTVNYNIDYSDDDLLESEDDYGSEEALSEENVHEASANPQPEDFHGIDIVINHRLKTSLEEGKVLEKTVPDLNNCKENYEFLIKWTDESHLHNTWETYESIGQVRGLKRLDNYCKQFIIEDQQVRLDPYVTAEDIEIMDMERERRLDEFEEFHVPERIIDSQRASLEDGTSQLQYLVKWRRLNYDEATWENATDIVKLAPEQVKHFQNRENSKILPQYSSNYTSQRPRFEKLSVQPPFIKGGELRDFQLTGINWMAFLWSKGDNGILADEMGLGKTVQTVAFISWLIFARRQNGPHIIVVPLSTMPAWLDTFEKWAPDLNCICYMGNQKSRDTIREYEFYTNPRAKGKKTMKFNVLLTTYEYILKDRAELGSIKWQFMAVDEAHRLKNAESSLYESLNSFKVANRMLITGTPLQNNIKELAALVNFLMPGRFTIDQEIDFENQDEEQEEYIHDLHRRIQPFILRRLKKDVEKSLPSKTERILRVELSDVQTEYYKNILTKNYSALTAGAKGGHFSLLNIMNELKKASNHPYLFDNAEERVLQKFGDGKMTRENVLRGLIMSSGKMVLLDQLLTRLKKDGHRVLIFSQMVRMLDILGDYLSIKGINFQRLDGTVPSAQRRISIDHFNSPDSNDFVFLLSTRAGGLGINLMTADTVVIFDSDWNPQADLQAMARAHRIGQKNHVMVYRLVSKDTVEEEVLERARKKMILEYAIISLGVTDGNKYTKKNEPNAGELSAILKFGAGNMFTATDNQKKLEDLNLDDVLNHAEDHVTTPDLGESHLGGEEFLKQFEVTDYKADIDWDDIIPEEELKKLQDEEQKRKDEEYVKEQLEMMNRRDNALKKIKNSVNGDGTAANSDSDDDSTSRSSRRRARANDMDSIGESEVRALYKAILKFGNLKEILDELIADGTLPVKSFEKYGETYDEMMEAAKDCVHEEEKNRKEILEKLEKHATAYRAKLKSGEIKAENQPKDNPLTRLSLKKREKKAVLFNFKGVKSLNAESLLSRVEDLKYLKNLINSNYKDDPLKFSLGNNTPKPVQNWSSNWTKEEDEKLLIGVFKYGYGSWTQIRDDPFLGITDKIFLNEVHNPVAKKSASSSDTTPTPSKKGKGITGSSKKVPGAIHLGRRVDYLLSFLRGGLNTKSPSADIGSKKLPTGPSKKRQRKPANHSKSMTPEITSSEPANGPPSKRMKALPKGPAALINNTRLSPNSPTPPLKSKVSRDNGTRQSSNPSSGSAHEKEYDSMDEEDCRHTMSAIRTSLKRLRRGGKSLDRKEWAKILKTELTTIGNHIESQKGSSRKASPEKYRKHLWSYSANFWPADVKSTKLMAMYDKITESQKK
# Sequence of Protein translocase subunit SecA (Escherichia coli (strain K12)) (P10408 whole entry): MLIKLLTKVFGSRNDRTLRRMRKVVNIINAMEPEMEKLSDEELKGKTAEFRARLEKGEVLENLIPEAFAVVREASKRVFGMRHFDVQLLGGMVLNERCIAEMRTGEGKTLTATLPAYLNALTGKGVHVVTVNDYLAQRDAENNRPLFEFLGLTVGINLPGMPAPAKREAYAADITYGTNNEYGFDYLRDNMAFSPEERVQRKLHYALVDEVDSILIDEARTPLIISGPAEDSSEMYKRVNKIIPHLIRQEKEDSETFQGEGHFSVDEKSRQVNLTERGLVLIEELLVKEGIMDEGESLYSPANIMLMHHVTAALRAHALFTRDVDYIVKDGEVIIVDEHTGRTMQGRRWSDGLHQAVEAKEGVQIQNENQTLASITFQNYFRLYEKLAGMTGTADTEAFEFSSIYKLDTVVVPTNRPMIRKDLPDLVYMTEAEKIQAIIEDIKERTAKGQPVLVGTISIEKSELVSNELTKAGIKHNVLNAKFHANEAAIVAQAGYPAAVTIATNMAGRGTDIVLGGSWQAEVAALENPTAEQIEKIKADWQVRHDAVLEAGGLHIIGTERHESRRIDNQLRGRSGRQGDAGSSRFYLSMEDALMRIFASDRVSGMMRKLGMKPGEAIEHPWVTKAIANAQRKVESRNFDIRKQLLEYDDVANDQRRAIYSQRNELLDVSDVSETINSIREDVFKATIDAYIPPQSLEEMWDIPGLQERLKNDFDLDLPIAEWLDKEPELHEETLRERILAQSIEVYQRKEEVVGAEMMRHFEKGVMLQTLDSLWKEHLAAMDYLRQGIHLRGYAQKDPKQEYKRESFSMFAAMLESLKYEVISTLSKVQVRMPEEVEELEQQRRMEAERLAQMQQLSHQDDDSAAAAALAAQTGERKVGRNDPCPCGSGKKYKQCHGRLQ
# Sequence of Sialic acid-binding Ig-like lectin 9 (Homo sapiens) (Q9Y336 whole entry): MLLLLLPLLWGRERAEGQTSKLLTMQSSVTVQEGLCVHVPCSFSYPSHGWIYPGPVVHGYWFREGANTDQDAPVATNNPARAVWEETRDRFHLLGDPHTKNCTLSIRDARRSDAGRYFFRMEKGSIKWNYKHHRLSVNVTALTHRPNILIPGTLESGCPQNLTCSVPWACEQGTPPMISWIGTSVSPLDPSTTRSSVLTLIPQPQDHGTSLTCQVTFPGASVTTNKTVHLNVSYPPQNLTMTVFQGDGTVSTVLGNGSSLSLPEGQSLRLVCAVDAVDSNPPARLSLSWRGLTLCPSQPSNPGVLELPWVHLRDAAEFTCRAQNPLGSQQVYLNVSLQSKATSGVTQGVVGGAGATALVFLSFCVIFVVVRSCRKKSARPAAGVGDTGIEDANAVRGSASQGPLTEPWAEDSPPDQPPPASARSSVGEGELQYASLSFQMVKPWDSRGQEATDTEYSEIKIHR
SMILES,Percent Effect [1],Percent Effect [2],Percent Effect [3],Percent Effect [4],Percent Effect [5],Percent Effect [6],Percent Effect [7],Percent Effect [8],Percent Effect [9],Percent Effect [10],Percent Effect [11]
CCn1cc(N2Cc3nc(N4CCN(C)CC4)ncc3C2=O)cn1,-4.57%,4%,4.85%,8.98%,-1.97%,-13.2%,15.2%,-0.771%,6.35%,12.8%,-11.9%
Cc1cccc(CN(Cc2ccc(C)o2)C2CC(C)(C)NC(C)(C)C2)n1,-4.93%,9.46%,9.39%,-2.48%,-6.13%,-3.48%,10.8%,1.42%,3.23%,3.9%,-0.669%
c1ccc(-c2cnc(CN3CCCC3Cn3cncn3)o2)cc1 (stereo unspecified),-2.46%,5.06%,-0.0232%,-1.55%,-2.93%,2.66%,-0.737%,10.6%,7.39%,13.9%,-8.4%
CC1CCN(C(=O)c2ccn(COc3ccc(F)cc3)n2)CC1,-1.66%,5.2%,-0.0433%,10.1%,2.26%,-5.52%,25%,-6.17%,6.45%,16.1%,-3.54%
CC(Cn1cccn1)NC(=O)Nc1nccs1 (stereo unspecified),-5.47%,10.4%,1.39%,4.54%,-3.37%,0.712%,5.57%,17.5%,4.85%,19.5%,-5.22%
Cc1cnn(CCNCc2csc(-c3ccc4c(c3)OCO4)n2)c1,-4.64%,-13.2%,-1.92%,-4.07%,-5.83%,2.68%,11.2%,24%,1.47%,4.88%,18%
COCCN1CCN(CCCS(C)(=O)=O)CC1C (stereo unspecified),-5.52%,21.6%,-8.32%,7.36%,9.56%,0.924%,9.16%,4.15%,9.9%,28.1%,52%
Cn1cccc1CN1CCC2(CCCN(C(=O)Cc3cccnc3)C2)C1 (stereo unspecified),-2.25%,0%,-2.27%,-5.33%,-2.07%,-4.52%,1.39%,2.23%,-2.12%,-6.41%,-7.07%
O=C(NCCN1CCOCC1)c1n[nH]c(=O)c2ccccc12,-3.44%,28.6%,-3.48%,5.43%,6.37%,-3.56%,14.2%,12.3%,4.85%,21.9%,-9.16%
CC(C)c1nc(CN2CCN(C(C)c3nc(C4CC4)no3)CC2)no1 (stereo unspecified),-0.845%,-3.8%,4.42%,1.01%,-1.13%,1.07%,3.09%,-8.78%,2.08%,2.53%,2.13%
O=c1cc(Cn2ccnc2)nc2n1CCCN(Cc1ccsc1)C2,-4.06%,4%,0.478%,7%,-5.7%,-6.51%,13.3%,-7.79%,7.41%,5.13%,-8.3%
CN(CCc1ccccc1)C1CCCN(Cc2nccn2C)C1 (stereo unspecified),-4.99%,-39%,-1.69%,5.27%,8.36%,0%,9.48%,-25.8%,6.45%,6.17%,-8.68%
Cc1ccc(Nc2nccc(C3CN(CC(N)=O)C3)n2)nc1,-6.39%,20.3%,2.38%,3.4%,7.12%,-5.8%,17.2%,10.7%,8.6%,24.7%,-14.1%
COc1ccc(CN2C[C@H]3CC[C@](O)(c4ccc(C)cn4)[C@H]3C2)c(F)c1,-5%,6.76%,15.2%,2.69%,-2.77%,-1.16%,-1.56%,13.7%,5.38%,6.49%,-8.01%
CN(C)CC(=O)N1CCCC2(CCC(=O)N(CCc3c[nH]cn3)C2)C1 (stereo unspecified),-1.9%,15.6%,-0.193%,10.6%,1.48%,-45.5%,11%,-2.33%,9.68%,16.1%,-1.67%
CC(C)NC(=O)[C@@H]1CCO[C@@H]2CCN(c3ncccn3)C[C@H]21,-6.07%,16%,-1.13%,0.524%,0.579%,-45%,4.1%,-11%,8.33%,10%,-7.2%
